Assay outcomes from PubChem BioAssay.
Shown are actives, neighbours in structure and some others; about 2.2% of the full set was active somewhere.
Mito fusion yeast = mitochondrial division inhibition or fusion activation; Potency, µM (highest dose often 46.1 µM), without a hit: top-dose growth rescue (activation), most hits filed as activators; S. cerevisiae fusion-defective mutant growth rescue, CellTiterGlo 48 h; actives 0.23% (n = 320,000); AID 485298; further: % of control where 0% means no effect; nearly all actives have a fitted effect of over 45% in size
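Luminescent cell viability in 1536-well qHTS format served as the measure of rescued growth in ts fusion-mutant S. cerevisiae cultured on non-fermentable YPEG for 48 hours at 37C.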
FUS suppressor = rescues growth of FUS-expressing yeast. actives 0.24% (n = 390,000). S. cerevisiae FUS-expressing, growth rescue, OD600, 24 h. Potency, µM (doses to about 76.6 µM), usual class: activators;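 further: plate controls were DMSO vehicle for no effect and reference control for full effect; nearly all actives have a fitted effect of over 55% in size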
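Restored growth of FUS-toxic S. cerevisiae, read as 600 nm absorbance after 24 h at 30C in galactose medium (starting OD 0.005). Controls CP55940 and DMSO.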
TDP43 rescue = rescues yeast growth from TDP-43 toxicity; TDP-43 expressing yeast growth rescue, BacTiter-Glo, 24 h; Potency, µM (titrated, usually from 46.1 µM), for the others: top-dose growth rescue (activation), hits mostly activators; actives 1.8% (n = 410,000); AID 652104; further: % of control where 0% means no effect; nearly all actives have a fitted effect of over 50% in size
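Cell-based yeast growth screen: TDP-43 expression induced in galactose, inoculum OD600=0.02 after raffinose pregrowth to mid-log. Read-out BacTiter-Glo luminescence at 24 hr, 30 deg C; inhibition of toxicity seen as signal increase.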
Abeta rescue = compounds reversing amyloid beta toxicity in yeast | yeast expressing A-beta42, growth rescue, OD600, 48 h; response scale: 0% DMSO, 100% iron-clioquinol control | Potency, µM (top dose mostly 46.1 µM), actives largely listed as activators | actives 0.063% (n = 410,000) | AID 1347071; further: nearly all actives have a fitted effect of over 55% in size
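Yeast A-beta toxicity model in growth medium with pinned compounds, 48 h at 30 C; growth read as absorbance at 600 nm. Normalized to FeCl3/clioquinol equimolar mix (positive) and DMSO (negative).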
aSyn yeast inh = inhibitors of alpha-synuclein toxicity in yeast; Yeast expressing alpha-synuclein, growth rescue, BacTiter-Glo, 24 h; Potency, µM (top dose mostly 46.1 µM), without a hit: top-dose growth rescue (activation), actives largely listed as activators; actives 0.14% (n = 370,000); further: % of control where 0% means no effect; nearly all actives have a fitted effect of over 65% in size
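Galactose-induced alpha-syn yeast (OD600=0.02, raffinose-pregrown) + pinned cpd, 24 hr, 30 deg C; growth by BacTiter-Glo luminescence. Growth restoration scores as activation.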
* marks the source's active call; other numbers are inactive results; i = inactive; ? = inconclusive; / = no result given; ! = repeats disagree; [ ] = dose if it differs, or a comment. The call rests on the fitted dose curve; in most records, active means well fitted curve in the direction sought with a large enough effect; inconclusive means small, poorly fitted or top-dose-only effect, or another doubt; inactive means no such curve, though single readings can be large; an effect the other way counts as inactive or inconclusive. Potency means the concentration at half of the fitted maximal effect.

SMILES	Mito fusion yeast	FUS suppressor	TDP43 rescue	Abeta rescue	aSyn yeast inh
Cc1ccccc1NC(=O)C(=Cc1ccc(C(=O)O)cc1)C(=O)Nc1ccccc1C	10%	i	-18%	i	16%
Cc1ccc(/C(N)=N/OC(=O)N2CCOCC2)cc1	6%	i	8%	i	-12%
CC(=O)c1ccc(NC(=O)c2nc(-c3ccccc3)n(-c3ccc(C)cc3)n2)cc1	/	?	18µM*	i	/
CCc1cc2c(cc3c(=O)n(CC(=O)N4CCN(c5cccc(C)c5C)CC4)nc(CC)n32)s1	/	i	17%	i	/
COc1ccc(-n2sc3c(c2=S)-c2cc(OC)ccc2NC3(C)C)cc1	?	i	17%	i	8%
Cc1cc(Cl)ccc1-n1c(CCC(=O)O)ccc1-c1cccs1	/	?	22µM*	i	/
COc1ccccc1C1CC(c2ccc(Br)cc2)=NN1C(=O)c1cccnc1 (configuration not stated)	16µM*	i	?	i	7%
COc1ccc(CNC(=O)c2cc(-c3cccs3)on2)cc1	-5%	i	5.6µM*	i	-4%
CCC(=O)Nc1ccc(Cl)c(NC(=S)NC(=O)c2ccco2)c1	12%	i	11µM*	i	-2%
CCC(=O)Nc1c(C(=O)Nc2ccc3c(c2)OCCO3)oc2ccccc12	3%	i	11µM*	i	6%
COc1ccc(CSc2ccc(-c3nc4ccccn4c3NCc3ccccc3)cc2OC)cc1	17%	?	35µM*	i	-33%
CCc1ccccc1N(CC)C(=O)Cn1nc(Cc2ccncc2)c2ccccc2c1=O	/	i	-4%	i	/
CCCC(=O)N/C(N)=N/c1nc2ccccc2o1	4%	i	13µM*	i	-18%
Cc1cccc(N2C(S)=C(C#N)C(=O)NC23CCCCC3)c1	5%	/	-25%	i	8%
C#CC(N)CCC(=O)O (configuration not stated)	-4%	/	/	/	-2%
CC(=O)c1ccccc1NC(=O)COC(=O)C1CCCN1S(=O)(=O)c1ccccc1F (configuration not stated)	2%	i	17%	i	14µM*
COc1ccccc1N(CC(=O)Nc1ccc(C)c(Cl)c1)S(=O)(=O)c1ccc(C)cc1	/	i	0%	i	/
CC(/C=N/n1c(-c2ccco2)n[nH]c1=S)=C\c1ccccc1	?	i	18µM*	i	10%
COc1ccc(/C(N)=N/OC(=O)CC2CCCCC2)cc1	1%	i	3.2µM*	i	-25%
Cc1ccc(C)c(OCCC(=O)Nc2ccc3c(c2)OCO3)c1	-8%	/	11µM*	i	-8%
Cc1cccc(NC2=C(Cl)C(=O)OC2OC(C)C)c1 (configuration not stated)	-4%	i	13µM*	i	1%
Cc1cc2ccc(Cl)nc2nc1C	/	/	/	/	-1%
CN(c1ccc(Cl)cc1)c1cc(=O)n(C)c2ccccc12	21%	i	16µM*	i	4%
O=[N+]([O-])c1ccc(N2CCN(C(=S)NCc3ccc(Cl)cc3)CC2)cc1	-20%	i	?	5.6µM*	23%
CC(C)Oc1ccc(/C=C/C(=O)NCC2COc3ccccc3O2)cc1 (configuration not stated)	-9%	i	18µM*	?	2%
SMILES	Mito fusion yeast	FUS suppressor	TDP43 rescue	Abeta rescue	aSyn yeast inh
O=C(NCc1cccc(Br)c1)C1CCCCN1S(=O)(=O)c1ccc(F)cc1 (configuration not stated)	/	i	?	i	/
CSc1cnc2c(=O)n(C)c(=O)[nH]c2n1	-1%	/	-16%	i	-1%
COc1ccc(CCn2nnnc2C2(c3ccc(C)cc3)CC2)cc1	21µM*	/	/	/	-3%
COc1cccc(-c2cc3nc(-c4ccco4)cc(N4CCN(C(C)=O)CC4)n3n2)c1	/	i	/	/	/
CC(=O)NC1CCCCN(C(C)C)C1=O (configuration not stated)	/	i	/	/	/
Fc1cccc2sc(Nc3nc4cc5c(cc4s3)OCCO5)nc12	11µM*	i	-5%	i	0%
CCCCc1ccc(NC(=S)NCC2CCCO2)cc1 (configuration not stated)	18%	i	-3%[0.397 µM]	13µM*	-12%
CCOC(=O)c1c(C)[nH]c(C)c1S(=O)(=O)N1CCCC(C(=O)Nc2ccc(OC)c(OC)c2)C1 (configuration not stated)	/	i	6%	i	/
O=C(NCC(c1ccco1)S(=O)(=O)c1ccc(Cl)cc1)c1ccc(C(F)(F)F)cc1 (configuration not stated)	/	i	16µM*	i	/
O=C(Nc1cccc(NC(=O)c2ccccc2)n1)c1ccccc1	8%	i	11µM*	i	-11%
CC(C)(C)c1ccc(OCC(=O)Nc2c(C(=O)c3ccc(F)cc3)oc3ccccc23)cc1	/	i	?	i	/
CCOC(=O)c1ccc(NC(=O)Cn2cc(C(=O)c3ccc(CC)cc3)c(=O)c3ccc(C)nc32)cc1	/	i	-13%	i	/
Cc1ccc(NC(=O)Cc2ccc(Cl)cc2)nc1	/	i	12%	i	2%
Nc1nc2ccc(Cl)cc2o1	/	/	7%	i	?
Cc1ccc(C(=O)NNC(=S)NC(=O)c2ccc(Cl)cc2Cl)cc1	-4%	i	?	i	1.1µM*
COc1ccc(Cc2c(-c3ccco3)nc3ccc(Br)cn23)c(C)c1	/	i	4.5µM*	i	?
Cc1ccc(/C(N)=N/OC(=O)C23CC4CC(CC(C4)C2)C3)cc1	5%	i	2µM*	i	5%
Cc1ccc(CS(=O)(=O)c2cn(CC(=O)N(C)c3ccccc3)c3ccccc23)cc1	/	32µM*	4%	i	/
COc1ccc(NC(=O)CN2C(=O)C3(SCC(=O)N3c3ccccc3)c3ccccc32)cc1Cl (configuration not stated)	/	i	3%	i	-9%
CC(C)=CCC/C(C)=C/CC/C(C)=C/CCC1(C)CCc2cc(O)ccc2O1 (configuration not stated)	/	/	/	/	-8%
CC1(C)CC(=O)N(CC(=O)N2CCN(Cc3ccccc3)CC2)c2ccccc2S1(=O)=O	/	i	/	/	/
CCOc1ccccc1NC(=O)C(OC(=O)c1cnc(C)cn1)c1ccccc1 (configuration not stated)	/	i	18µM*	?	12%
CC(C)c1ccc(NC(=O)C2CCCN(S(=O)(=O)c3cccc4cccnc34)C2)cc1 (configuration not stated)	/	i	13%	i	/
CC(C)COc1ccc(C(=O)NCC2OCCc3ccccc32)cc1 (configuration not stated)	/	i	26%	i	/
COc1ccc([C@H]2CC(=O)C=C(c3ccccc3)C2)cc1	20%	i	18µM*	?	-1%
O=C(N/N=C/c1ccc(OCc2ccccc2)cc1)c1cc[n+](Cc2ccccc2)cc1	-3%	i	20µM*	i	2%
